Test results: PubChem BioAssay (Tox21)
Values joined by “and” are separate entries in the source; they are usually repeats but may differ in a detail not shown here. Equal entries are not always repeated. Inconclusive results are not listed. More than one record can exist for a structure, and the calls need not agree. Active and inactive are the calls of the source. Unless noted, calls follow the shape of the dose curve; as a rule, active = well fitted curve in the direction sought with a large enough effect in the repeat runs; inconclusive = weak or mixed curves; inactive = no such curve, though single readings can be large; an effect the other way counts as inactive or inconclusive.

What was measured:
[1] = target: Thyrotropin receptor (Homo sapiens) (UniProt P16473); assay: qHTS assay to identify small molecule agonists of the thyroid stimulating hormone receptor (TSHR) signaling pathway (AID 1224843; calls by dose curve; also: nearly all actives have a fitted effect of over 45% in size)
Summary of the method: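 Cell line HEK293 with TSHR; density 800/well. Exposure 30 min RT. Readout HTRF cAMP (cAMP-d2/anti-cAMP-cryptate), 1 h RT before reading.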

[2] = qHTS assay to identify small molecule agonists of the hypoxia (HIF-1) signaling pathway - cell viability counter screen (AID 1224844; calls by dose curve; also: nearly all actives have a fitted effect of over 50% in size)
Summary of the method: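 HRE-bla ME-180 cells, 2,000/well in 0.5% dialyzed FBS medium, treated 17 h at 37C with compounds. Viability read in the same wells as the bla reporter, by CellTiter-Glo luminescence after 30 min at room temperature.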

[3] = qHTS assay to identify small molecule agonists of H2AX (AID 1224845; active = well fitted activation curve with a large enough effect in the signal ratio in the repeat runs, not every such curve was filed as active; the % refers to the signal ratio)
Summary of the method: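 Wild-type CHO-K1 cells plated overnight, then exposed 3 hr at 37C to compounds at 15 concentrations (0.76% DMSO). Lysed, then HTRF anti-pH2AX(S139)-cryptate/anti-H2AX-d2 detection after 24 hr at room temperature; emissions 665 and 620 nm.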

[4] = qHTS assay to identify small molecule agonists of the hypoxia (HIF-1) signaling pathway (AID 1224846; active = well fitted activation curve with a large enough effect in the signal ratio in the repeat runs, not every such curve was filed as active; the % refers to the signal ratio)
Summary of the method: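 HRE-bla ME-180 beta-lactamase reporter cells in medium with 0.5% dialyzed FBS, pre-incubated 5 h then exposed to compounds 17 h at 37C, 5% CO2; reporter induction read with CCF4-AM FRET substrate.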

[5] = qHTS assay to identify small molecule agonists of H2AX - cell viability counter screen (AID 1224847; calls by dose curve; also: nearly all actives have a fitted effect of over 30% in size; also: potency is read from the fitted curve at half-maximal effect)
Summary of the method: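 We seed wild-type CHO-K1 cells overnight, treat them for 3 hr at 37C with compounds in 15-concentration series, and quantify remaining viability by CellTiter-Glo luminescence.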

[6] = qHTS RealTime-Glo MT Cell Viability Assay in HepG2 cells - 24 hour (AID 1224867); also: nearly all actives have a fitted effect of over 50% in size
Summary of the method: (§1)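 qHTS, HepG2, 600 cells/well, RealTime-Glo (NanoLuc + prosubstrate) added with cells; 5 h preincubation; DMSO compound addition; 37 C; luminescence at 0/8/16/24/32/40 h.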

[7] = qHTS RealTime-Glo MT Cell Viability Assay in HEK293 cells - 32 hour (AID 1224868); also: top concentration of the series differs between compounds; nearly all actives have a fitted effect of over 50% in size
Summary of the method: (§2)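 Assay medium contained NanoLuc luciferase plus cell-permeant prosubstrate, added with HEK293 cells at 600 cells/well. After 5 h at 37 C/5% CO2 compounds were added; plates stayed at 37 C for 40 h with serial luminescence reads.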

[8] = A CellTox Green Cytotoxicity Assay to monitor cytotoxicity in HEK293 cells - 0 hour (AID 1224869); also: nearly all actives have a fitted effect of over 50% in size
Summary of the method: (§3)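 HEK293 cells, 600/well, were preincubated 5 hours and then exposed to compounds at 37 C for up to 40 hours. A cell-impermeant cyanine dye staining dead-cell DNA was read by fluorescence at 0, 8, 16, 24, 32 and 40 h time points.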

[9] = qHTS RealTime-Glo MT Cell Viability Assay in HepG2 cells - 40 hour (AID 1224870); also: nearly all actives have a fitted effect of over 50% in size
Summary of the method: (§4)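 HepG2 cells mixed with RealTime-Glo MT reagents (NanoLuc plus cell-permeant prosubstrate) were seeded at 600 cells/well, incubated 5 h at 37 C/5% CO2, then pinned with compounds in DMSO; nonlytic luminescence tracked viability during 40 h treatment.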

[10] = A CellTox Green Cytotoxicity Assay to monitor cytotoxicity in HEK293 cells - 40 hour (AID 1224871); also: nearly all actives have a fitted effect of over 45% in size
Summary of the method: as §3

[11] = qHTS RealTime-Glo MT Cell Viability Assay in HEK293 cells - 16 hour (AID 1224872)
Summary of the method: as §2

[12] = qHTS RealTime-Glo MT Cell Viability Assay in HepG2 cells - 8 hour (AID 1224873); also: nearly all actives have a fitted effect of over 55% in size
Summary of the method: as §4

[13] = qHTS RealTime-Glo MT Cell Viability Assay in HEK293 cells - 40 hour (AID 1224874); conditions: RealTime-Glo luminescence; max response: stronger effect = lower value; also: nearly all actives have a fitted effect of over 50% in size
Summary of the method: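 600 cells/well were plated with the nonlytic NanoLuc/prosubstrate reagent, pre-incubated 5 h, then given 23 nL of compound in DMSO. Incubation at 37 C for 40 h, with luminescence from viable-cell-reduced substrate read repeatedly from 0 h.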

[14] = A CellTox Green Cytotoxicity Assay to monitor cytotoxicity in HEK293 cells - 24 hour (AID 1224875); also: nearly all actives have a fitted effect of over 45% in size
Summary of the method: as §3

[15] = A CellTox Green Cytotoxicity Assay to monitor cytotoxicity in HepG2 cells - 16 hour (AID 1224876); also: nearly all actives have a fitted effect of over 45% in size
Summary of the method: (§5)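 HepG2 cells, 600/well, preincubated 5 h with CellTox Green dye, then exposed to Tox21 compounds in DMSO at 37 C for up to 40 h. Dead-cell DNA fluorescence read at the indicated time point.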

[16] = qHTS RealTime-Glo MT Cell Viability Assay in HepG2 cells - 32 hour (AID 1224877); also: nearly all actives have a fitted effect of over 55% in size
Summary of the method: as §1

[17] = A CellTox Green Cytotoxicity Assay to monitor cytotoxicity in HepG2 cells - 24 hour (AID 1224878); also: nearly all actives have a fitted effect of over 45% in size
Summary of the method: as §5

[18] = A CellTox Green Cytotoxicity Assay to monitor cytotoxicity in HepG2 cells - 40 hour (AID 1224879); also: nearly all actives have a fitted effect of over 40% in size
Summary of the method: as §5

[19] = qHTS assay to identify small molecule antagonists of the estrogen related receptor (ERR) signaling pathway from Tox21 library (AID 1224848); also: nearly all actives have a fitted effect of over 50% in size; also: potency is read from the fitted curve at half-maximal effect
Summary of the method: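 Screening used an ERR reporter line supplied by NTP, exposed for 18 h at 37 C to library compounds delivered in DMSO. Signal was luciferase luminescence developed with ONE-Glo at room temperature for 30 min.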

[20] = qHTS assay to identify small molecule agonists of the estrogen related receptor (ERR) signaling pathway from Tox21 library (AID 1224849; calls by dose curve; also: nearly all actives have a fitted effect of over 15% in size); conditions: ERR reporter cell line, ONE-Glo luciferase, 18 h; at 92.4 µM (top of the series)
Summary of the method: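 ERR reporter cells (NTP line) pre-incubated 6 hours at 37 C, then exposed to compounds for 18 hours at 37 C. ONE-Glo luciferase luminescence was read after 30 minutes at room temperature.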
% is scaled to controls: 0 for no effect and ±100 for the full control effect.

Chain of Thyrotropin receptor (Homo sapiens) (P16473 whole entry, looked up): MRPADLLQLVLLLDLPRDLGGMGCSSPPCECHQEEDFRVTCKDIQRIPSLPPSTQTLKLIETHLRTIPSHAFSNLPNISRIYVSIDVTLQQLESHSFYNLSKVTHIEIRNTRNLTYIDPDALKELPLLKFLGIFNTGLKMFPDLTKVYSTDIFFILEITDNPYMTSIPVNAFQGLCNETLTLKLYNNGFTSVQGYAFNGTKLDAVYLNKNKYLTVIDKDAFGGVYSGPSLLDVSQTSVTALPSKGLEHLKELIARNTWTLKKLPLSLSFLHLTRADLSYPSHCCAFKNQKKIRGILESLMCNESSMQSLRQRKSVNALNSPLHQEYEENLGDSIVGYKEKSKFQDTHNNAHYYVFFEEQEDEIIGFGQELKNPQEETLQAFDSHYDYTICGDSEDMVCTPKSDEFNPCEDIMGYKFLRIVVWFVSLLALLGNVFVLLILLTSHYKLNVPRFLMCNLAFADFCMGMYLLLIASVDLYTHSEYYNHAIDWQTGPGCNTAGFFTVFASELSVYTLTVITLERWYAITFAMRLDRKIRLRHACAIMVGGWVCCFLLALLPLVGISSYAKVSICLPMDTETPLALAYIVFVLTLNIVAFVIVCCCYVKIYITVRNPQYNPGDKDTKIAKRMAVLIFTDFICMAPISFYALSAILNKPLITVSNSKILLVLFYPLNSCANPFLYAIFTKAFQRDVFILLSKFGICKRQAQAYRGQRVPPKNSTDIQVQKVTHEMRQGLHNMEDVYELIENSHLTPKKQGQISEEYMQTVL

Oc1cc(Cl)c(Cl)cc1Cl
inactive: Potency [1] | Potency [2] | Potency [3] | outcome [4] | Potency [6] | Potency [7] | Potency [8] | Potency [9] | Potency [10] | Potency [11] | Potency [12] | max response [13] -18.2% and -12.4% | Potency [14] | Potency [15] | Potency [16] | Potency [17] | Potency [18]
100 µM (active) and inactive: Potency [5]

CCN(CC)C(=O)/C(Cl)=C(\C)OP(=O)(OC)OC
inactive: Potency [1] | Potency [2] | Potency [3] | outcome [4] | Potency [5] | Potency [6] | Potency [7] | Potency [8] | Potency [9] | Potency [10] | Potency [11] | Potency [12] | max response [13] -0.126% and -1.25% | Potency [14] | Potency [15] | Potency [16] | Potency [17] | Potency [18]

CCC(C)c1cc([N+](=O)[O-])cc([N+](=O)[O-])c1O (centres undefined)
inactive and 28.4 µM (active): Potency [5]
inactive and 13.7 µM (active): Potency [19]
inactive: Potency [1] | Potency [2] | Potency [3] | outcome [4] | activity change, positive = activation [20] -0.756% and -61% | Potency [6] | Potency [7] | Potency [8] | Potency [9] | Potency [10] | Potency [11] | Potency [12] | max response [13] 5.87% | Potency [14] | Potency [15] | Potency [16] | Potency [17] | Potency [18]

C=CCc1ccc(OC)cc1
inactive: Potency [1] | Potency [2] | Potency [3] | outcome [4] | Potency [5] | Potency [6] | Potency [7] | Potency [8] | Potency [9] | Potency [10] | Potency [11] | Potency [12] | max response [13] -1.64% and 2.11% | Potency [14] | Potency [15] | Potency [16] | Potency [17] | Potency [18]

COc1ccc(C=O)cc1
inactive: Potency [1] | Potency [2] | Potency [3] | outcome [4] | Potency [5] | Potency [6] | Potency [7] | Potency [8] | Potency [10] | Potency [11] | Potency [12] | max response [13] 7.64% and 1.9% | Potency [14] | Potency [15] | Potency [16] | Potency [17] | Potency [18]

C=C(C)C(=O)OCC1CO1 (centres undefined)
inactive: Potency [1] | Potency [2] | Potency [3] | outcome [4] | Potency [5] | Potency [19] | activity change, positive = activation [20] -2.17% and 2.32% | Potency [6] | Potency [7] | Potency [8] | Potency [9] | Potency [10] | Potency [11] | Potency [12] | max response [13] 9.74% and -15.3% | Potency [14] | Potency [16] | Potency [17] | Potency [18]

OCC(O)CO
inactive: Potency [1] | Potency [2] | Potency [3] | outcome [4] | Potency [5] | Potency [19] | activity change, positive = activation [20] 2.36% and 0.0013% | Potency [6] | Potency [7] | Potency [8] | Potency [9] | Potency [10] | Potency [11] | Potency [12] | max response [13] -4.06% and 6% | Potency [14] | Potency [16] | Potency [17] | Potency [18]

O=[N+]([O-])c1cccc2ccccc12
inactive: Potency [1] | Potency [2] | Potency [3] | outcome [4] | Potency [5] | Potency [19] | activity change, positive = activation [20] -1.67% and -0.342% | Potency [6] | Potency [7] | Potency [8] | Potency [10] | Potency [11] | Potency [12] | max response [13] 3.63% and 7.21% | Potency [14] | Potency [16] | Potency [17] | Potency [18]

COP(=S)(OC)Oc1cc(Cl)c(Cl)cc1Cl
inactive: Potency [1] | Potency [2] | Potency [3] | outcome [4] | Potency [5] | Potency [6] | Potency [7] | Potency [8] | Potency [9] | Potency [10] | Potency [11] | Potency [12] | max response [13] -10.5% and -1.54% | Potency [14] | Potency [15] | Potency [16] | Potency [17] | Potency [18]

CC(C)C(=O)OCC(C)(C)C(OC(=O)C(C)C)C(C)C (centres undefined)
inactive: Potency [1] | Potency [2] | Potency [3] | outcome [4] | Potency [5] | Potency [19] | activity change, positive = activation [20] 5% and 0.884% | Potency [6] | Potency [7] | Potency [8] | Potency [9] | Potency [10] | Potency [11] | Potency [12] | max response [13] -10.2% and 4.91% | Potency [14] | Potency [16] | Potency [17] | Potency [18]

Cc1cc(Cl)ccc1OCCCC(=O)O
inactive: Potency [1] | Potency [2] | Potency [3] | outcome [4] | Potency [5] | Potency [6] | Potency [7] | Potency [8] | Potency [10] | Potency [11] | Potency [12] | max response [13] 5.09% and 8.04% | Potency [14] | Potency [15] | Potency [16] | Potency [17] | Potency [18]

CCCCN(CCCC)N=O
inactive: Potency [1] | Potency [2] | Potency [3] | outcome [4] | Potency [5] | Potency [6] | Potency [7] | Potency [8] | Potency [9] | Potency [10] | Potency [11] | Potency [12] | max response [13] -0.0622% and 14.1% | Potency [14] | Potency [15] | Potency [16] | Potency [17] | Potency [18]
